Only some compounds are listed: those with a hit (about 11% of all), similar ones and a draw of the others.
HPGD block – HPGD (human) dehydrogenase inhibition; P15428; purified HPGD, NADH fluorescence kinetic, PGE2 substrate; Potency, µM, for the others: at the top dose activity change, negative = inhibition, most hits filed as inhibitors; actives 4.3% (n = 150,000); AID 894; note: potency is the fitted concentration of half-maximal effect
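20 nM HPGD preincubated 15 min at room temperature with compound in 50 mM Tris-HCl pH 8, 0.01% Tween 20. Started with 1 mM NAD+ and 30 uM prostaglandin E2; NADH fluorescence (360/450 nm) read 5 times over 30-s intervals, last minus first.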
ALOX12 inhib – 12-hLO (ALOX12) enzyme inhibition; P18054; purified 12-hLO, xylenol orange hydroperoxide absorbance; Potency, µM (titrated, usually from 57.1 µM), for the others: at the highest dose activity change, negative = inhibition, actives largely listed as inhibitors; actives 0.12% (n = 150,000); AID 1452; active = well fitted curve in the direction sought with a large enough effect; inconclusive = small, poorly fitted or top-dose-only effect, or another doubt; inactive = no such curve, though single readings can be large; an effect the other way counts as inactive or inconclusive; note: potency is the fitted concentration of half-maximal effect; nearly all actives have a fitted effect of over 55% in size
Target sequence (P18054 whole entry, looked up): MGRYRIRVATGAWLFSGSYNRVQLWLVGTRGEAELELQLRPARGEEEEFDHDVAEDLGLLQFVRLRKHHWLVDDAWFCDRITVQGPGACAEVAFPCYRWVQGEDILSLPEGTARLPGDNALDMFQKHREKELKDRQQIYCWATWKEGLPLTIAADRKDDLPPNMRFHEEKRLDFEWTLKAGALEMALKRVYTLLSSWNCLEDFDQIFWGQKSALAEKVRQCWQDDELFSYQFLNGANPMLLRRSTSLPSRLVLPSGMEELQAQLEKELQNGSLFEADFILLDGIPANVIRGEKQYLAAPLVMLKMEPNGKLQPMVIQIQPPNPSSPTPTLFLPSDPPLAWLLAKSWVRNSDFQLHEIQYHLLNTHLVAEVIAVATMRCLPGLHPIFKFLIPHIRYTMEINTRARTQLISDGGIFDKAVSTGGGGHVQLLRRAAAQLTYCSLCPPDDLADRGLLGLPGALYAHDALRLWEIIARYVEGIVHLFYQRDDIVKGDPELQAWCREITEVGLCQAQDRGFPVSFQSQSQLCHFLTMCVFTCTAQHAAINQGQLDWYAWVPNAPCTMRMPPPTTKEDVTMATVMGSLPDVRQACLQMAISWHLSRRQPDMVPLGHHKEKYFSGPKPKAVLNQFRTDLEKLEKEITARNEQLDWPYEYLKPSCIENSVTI
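Hydroperoxide output read as Fe(III)-xylenol orange absorbance, 573-to-405 nm ratio, after 30 min reaction with 40 uM arachidonic acid. Enzyme: 150 nM purified human 12hLO, 15 min compound preincubation; 25 mM Hepes pH 7.0, room temperature.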
ALDH1A1 inh – blocks purified human ALDH1A1 activity | AID 1030 | actives 7.3% (n = 220,000) | Potency, µM (highest dose often 75.3 µM), without a hit: top-dose activity, negative = inhibition, usual class: inhibitors | P00352 | Purified ALDH1A1, NADH fluorescence, propionaldehyde substrate;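 note: potency is the fitted concentration of half-maximal effect; plate controls were no enzyme wells and a reference inhibitor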
IMPase inh – IMPase inhibition in cells; P97697; CHO-M1 cells, IP1 accumulation, HTRF TR-FRET ratio; inhibition (IP1 accumulation), % at 46.1 µM; 120,000 tested, under 10 active; active = well fitted curve in the direction sought with a large enough effect in the signal ratio, not every such curve was filed as active; inconclusive = small, poorly fitted or top-dose-only effect, or a change in a side signal; inactive = no such curve, though single readings can be large or run the other way; the % refers to the signal ratio;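 note: cells stimulated with carbachol in lithium chloride buffer; plate controls were DMSO basal wells for no effect and reference inhibitor wells for full effect; higher means more IMPase inhibition seen as more IP1 and lower FRET ratio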
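Seeded CHO-M1 cells were dosed with compound at up to 46 uM, stimulated with carbachol for 30 min, then lysed in IP-One detection reagents. Higher IP1 lowers the TR-FRET signal.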
IMPase Li cell – membrane-permeable IMPase blocker, potentiated with lithium; CHO-M1 cells, IP1 TR-FRET (IP-One), carbachol + lithium; Potency, µM (titrated, usually from 59.4 µM), for the others: at the top dose activity, negative = IMPase inhibition, actives largely listed as inhibitors; actives 0.35% (n = 210,000); AID 1457; active = well fitted curve in the direction sought with a large enough effect; inconclusive = small, poorly fitted or top-dose-only effect, or another doubt; inactive = no such curve, though single readings can be large; an effect the other way counts as inactive or inconclusive;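 note: IP1 builds up when IMPase is blocked and the TR-FRET signal falls; potency is the fitted concentration of half-maximal effect; plate controls were basal vehicle for no effect and high inhibitor control for full effect; nearly all actives have a fitted effect of over 50% in size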
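CHO cells stably expressing M1 receptor (2000/well) were cultured 16–30 h, then exposed to compounds with a small lithium addition for 30 min at 37C. IP1 was measured by TR-FRET competition; AC50 from Hill fits.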
PNC assembly inh – blocks assembly of the perinucleolar compartment. PC3M PTB-GFP, PNC prevalence imaging, 16 h; stronger effect = lower value. activity change (PNC), negative = inhibition, % at 10 µM. actives 3.1% (n = 140,000);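 active = readout at or below -70, meaning at least 70% loss of cells showing the perinucleolar compartment, a nuclear body marking cancer cells; inconclusive = readout between -30 and a set limit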;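 note: plate controls were DMSO wells for no effect and camptothecin positive control wells for full effect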
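Read-out is percentage of cells bearing a perinucleolar compartment, from automated 20x imaging of fixed, Hoechst-stained PC3M PTB-GFP cells. Cells were seeded 4 h, then exposed 16 h to compound (23 nl of library stock) in duplicate plates.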
Numbers without * were called inactive; [ ] = dose if it differs, or a comment. Unless noted, calls come from the whole dose curve; as a rule, active = well fitted inhibition curve with a large enough effect (not every such curve was filed as active); inconclusive = small, poorly fitted or top-dose-only effect, or another doubt; inactive = no such curve, though single readings can be large or run the other way. Unless noted, % is set by controls: 0 for no effect and ±100 for the full control effect.

Results for COc1ccccc1C1=Nn2c(COc3ccccc3)nnc2SC1 ?
ALDH1A1 inh: 14.1µM*; IMPase Li cell: 12.0%

How did CCCCn1c(-c2csc3c2CCCC3)n[nH]c1=S do in these assays?
HPGD block: 15.8µM*; ALOX12 inhib: inconclusive; ALDH1A1 inh: inconclusive; IMPase inh: 15.0; IMPase Li cell: 58.0%[38.3 µM]; PNC assembly inh: -4.4

Results for Cc1nnc(SCC(=O)NCCN2C(=O)CSC2=O)n1-c1ccccc1 ?
ALDH1A1 inh: -7.0%; IMPase Li cell: -5.7%

What do the screens show for `Cc1cc(C)nc(SCC(=O)NN)n1`?
ALDH1A1 inh: 10µM*; IMPase Li cell: 16.5%

What do the screens show for `Cc1ccc2c(c1)C(N1CCN(C)CC1)=Nc1cccnc1N2`?
HPGD block: -15.7%; ALOX12 inhib: 4.5%; ALDH1A1 inh: -1.8%; IMPase inh: 17.7; IMPase Li cell: 23.7%

Results for O=C(CNCC1CCCO1)Nc1ccc(N2CCCCCC2)cc1 (stereo unspecified) ?
HPGD block: -13.1%; ALOX12 inhib: -7.8%; ALDH1A1 inh: 15.8µM*; IMPase inh: 41.9; IMPase Li cell: 71.4%[38.3 µM]; PNC assembly inh: -27.5

How did Cc1cccc(NC2=NCC(=O)N2Cc2ccccc2)c1 do in these assays?
HPGD block: -10.4%; ALOX12 inhib: 1.6%; ALDH1A1 inh: 25.1µM*; IMPase inh: -4.3; IMPase Li cell: 12.1%[38.3 µM]; PNC assembly inh: 38.6

How did Cc1ccc(S(=O)(=O)N2CC=C(c3ccc(F)cc3)CC2)cc1 do in these assays?
HPGD block: -13.8%; ALOX12 inhib: 2.3%; ALDH1A1 inh: 9.2%; IMPase inh: 1.1; IMPase Li cell: 3.4%; PNC assembly inh: -80.3*

What do the screens show for `Cc1ccc(-n2nnnc2-c2cccc(C)c2)cc1`?
ALDH1A1 inh: -14.3%; IMPase Li cell: 16.6%

How did Cc1ccc(CNC(=O)c2sc3nc(-c4ccc(F)cc4)ccc3c2N)cc1 do in these assays?
IMPase inh: -11.5

How did O=C(O)c1cc2nc3c(c(C(F)(F)F)n2n1)CCc1ccccc1-3 do in these assays?
HPGD block: -9.9%; ALOX12 inhib: -1.9%; ALDH1A1 inh: -0.1%; IMPase inh: 2.7; IMPase Li cell: -3.0%[38.3 µM]; PNC assembly inh: -86.6*

What do the screens show for `COCCNC(=O)CCSCc1ccccc1F`?
HPGD block: 25.1µM*; ALOX12 inhib: 0.3%; ALDH1A1 inh: -1.4%; IMPase inh: 12.6; IMPase Li cell: 19.9%[38.3 µM]; PNC assembly inh: 23.3

Results for CCOc1cc(-c2cc(-c3ccc(N)cc3)nc(N)c2C#N)ccc1O ?
HPGD block: inconclusive; ALOX12 inhib: -9.9%; ALDH1A1 inh: inconclusive; IMPase inh: -24.2; IMPase Li cell: -28.1%[38.3 µM]; PNC assembly inh: 65.8

What do the screens show for `Cc1noc(C)c1-c1nccc(NC2CC2)n1`?
ALDH1A1 inh: -3.6%; IMPase Li cell: -1.2%

What do the screens show for `COc1ccc2oc(=O)c(C(=O)C[n+]3cccc(C)c3)cc2c1`?
ALDH1A1 inh: 14.1µM*; IMPase Li cell: 27.0%

Results for O=C(c1ccc2c(c1)OCCO2)N1CCCC(CNS(=O)(=O)c2cccs2)C1 (stereo unspecified) ?
ALDH1A1 inh: 2.24µM*; IMPase Li cell: -1.6%

What do the screens show for `O=C(O)[C@@H]1CCCN[C@H]1C(=O)O`?
ALOX12 inhib: -2.0%; IMPase inh: 0.9

What do the screens show for `Cc1ccc(/C=C/C(=O)NCCCN2CCN(CCCNC(=O)/C=C/c3ccc(C)o3)CC2)o1`?
HPGD block: -20.9%; ALOX12 inhib: -3.9%; ALDH1A1 inh: -6.1%; IMPase Li cell: 16.7%; PNC assembly inh: -21.8

How did CN(C)CCNC(=O)c1ccc(-n2c(=O)c(=O)[nH]c3ccccc32)cc1 do in these assays?
HPGD block: -12.5%; ALOX12 inhib: -2.7%; ALDH1A1 inh: 14.9%

What do the screens show for `CCc1cccc2c1NC(=O)C2(O)CC(=O)c1cccs1` (stereo unspecified)?
ALDH1A1 inh: 14.1µM*; IMPase Li cell: -3.2%

What do the screens show for `CCOc1cc(NC2CS(=O)(=O)CC2O)c(OCC)cc1NC(=O)c1ccccc1` (stereo unspecified)?
HPGD block: -12.7%; ALOX12 inhib: -25.3%; ALDH1A1 inh: 12.6µM*; IMPase inh: 14.2; IMPase Li cell: 11.7%[38.3 µM]; PNC assembly inh: 78.5

What do the screens show for `COc1ccc(Nc2nnc(-c3ccc(C)c(S(N)(=O)=O)c3)c3ccccc23)cc1`?
IMPase inh: -10.9

Results for CC(=O)Nc1nc(C)c(-c2csc(Nc3ccc(O)cc3)n2)s1 ?
HPGD block: -28.0%; ALOX12 inhib: -12.3%; ALDH1A1 inh: 25.1µM*; IMPase inh: inconclusive; IMPase Li cell: 37.2%[38.3 µM]; PNC assembly inh: -16.6

What do the screens show for `O=C(Cn1nc(C(F)(F)F)c2c1CCC2)Nc1ccc(Cl)cc1`?
IMPase inh: 8.8

What do the screens show for `O=C1c2ccccc2C(O)(c2ncc[nH]2)N1CCc1ccccc1` (stereo unspecified)?
HPGD block: -9.7%; ALOX12 inhib: -2.2%; ALDH1A1 inh: 14.1µM*; IMPase inh: -6.8; IMPase Li cell: 16.4%[38.3 µM]; PNC assembly inh: 7.9

How did COc1cc2c(-c3cccc(Cl)c3)nc3c(c(C)nn3-c3ccccc3)c2cc1OC do in these assays?
IMPase inh: -9.7

Results for Cc1ccc(-c2csc3ncn(-n4c(C)ccc4C)c(=O)c23)o1 ?
HPGD block: 28.2µM*; ALOX12 inhib: -29.3%; ALDH1A1 inh: 31.6µM*; IMPase inh: 9.6; IMPase Li cell: 19.6%[38.3 µM]; PNC assembly inh: inconclusive

Results for O=[N+]([O-])c1ccc2nc(SCc3ccccc3Cl)sc2c1 ?
HPGD block: -12.1%; ALOX12 inhib: -2.3%; ALDH1A1 inh: inconclusive; IMPase inh: 6.2; IMPase Li cell: 4.1%[38.3 µM]; PNC assembly inh: 99.3

What do the screens show for `Cc1ccc(/C=N/c2sc3c(c2C#N)CCC3)s1`?
HPGD block: -21.6%; ALOX12 inhib: -8.5%; ALDH1A1 inh: 25.1µM*; IMPase inh: -9.7; IMPase Li cell: 3.4%; PNC assembly inh: -8.6

Results for C/C=C/c1ccc2oc(-c3ccc(O)cc3)c(C)c2c1 ?
HPGD block: inconclusive; ALDH1A1 inh: inconclusive; IMPase Li cell: 2.2%

Results for O=C(c1ccco1)N1CCN(C(=O)c2cccc3c2C(=O)N(C2CCCCC2)C3)CC1 ?
HPGD block: -1.4%; ALOX12 inhib: 1.0%; ALDH1A1 inh: 10µM*; IMPase Li cell: -5.9%; PNC assembly inh: -4.8

How did COc1cccc(/C=C/C(=O)c2ccc(NS(=O)(=O)c3ccc(C)cc3)cc2)c1 do in these assays?
HPGD block: -16.0%; ALOX12 inhib: -12.9%; ALDH1A1 inh: -7.8%; IMPase Li cell: 4.5%; PNC assembly inh: inconclusive

How did Cc1ccccc1Nc1c(-c2ccc(Br)o2)nc2ccc(Cl)cn12 do in these assays?
IMPase inh: -3.7

Compound activity as filed in PubChem.
